Bioassay records from PubChem BioAssay.
GSIS activator = GLuc luminescence reporter in INS-1E cells, primary screen for activators of glucose-dependent secretion of insulin | AID 743287, 2014 | INS-1E GLuc reporter insulin secretion, 2-3 h | actives 0.61% (n = 370,000) | activation, % at 16.6 µM;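 active = lowest replicate activation of at least 40%, so every replicate reaches that level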
CendR NRP1 mod = modulators of CendR peptide binding to NRP-1, primary screen, biochemical, fluorescence polarization, uHTS. AID 602438, 2012. FAM-RPARPAR peptide binding to NRP-1. inhibition, % at 25 µM. actives 0.85% (n = 360,000). Neuropilin-1 (Homo sapiens), O14786;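 active = inhibition or corrected inhibition above about 18%, plus a signal ratio from 0.5 to 1.5, limit read from the data, passing the limit was not always enough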
iPSC survival up = enhancers of single-cell hiPSC survival, primary screen, ATPlite luminescence | 100% = ROCK inhibitor wells, 0% = DMSO | survival enhancement, % at 20 µM | actives 0.044% (n = 360,000); in the data active = survival enhancement above about 18%;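 note: cells exposed to compounds for 16 hours before the ATP read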
ARNT TACC3 PPI = disruptors of ARNT/TACC3 protein interaction, primary screen, biochemical, AlphaScreen, single concentration | AlphaScreen His-ARNT PAS-B/GST-TACC3 binding, luminescence; TACC3 fragment carries E629A point mutation | Transforming acidic coiled-coil-containing protein 3 (Homo sapiens), Q9Y6A5 | inhibition, % at 9.99 µM | actives 0.66% (n = 390,000);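 active = mean inhibition of replicates at least 50% and at least half of replicates each reaching 50%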
ABCB6 inh MLPCN = ABCB6 transporter inhibitors, primary screen, K562-ABCB6 cells, flow cytometry, MLPCN library; fluorescence ratio to DMSO, % at 10 µM; K562-ABCB6 porphyrin accumulation, 1 h; stronger effect = lower value; actives 0.19% (n = 360,000);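 active = fluorescence ratio to DMSO below 75%, the collection mean minus 3 SD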;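 note: signal is porphyrin accumulated inside mitochondria; lower ratio means ABCB6 inhibition with less porphyrin fluorescence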
ARNT Alpha ctr-1 = AlphaScreen signal interference compounds, dose response, artefact control for ARNT-TACC3 interaction inhibitor project, biochemical, luminescence, cherry-pick; AC50, µM (top dose mostly 68 µM); actives 50% (n = 1,200); shares compounds with ARNT TACC3 PPI; His-ARNT PASB-GST AlphaScreen artifact counter-screen; AID 651705, 2012;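 active = every separate test run was called active for a drop in luminescence, with AC50 within twice the top valid dose, actives reach about 71 µM in these data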
ARNT Alpha ctr-2 = AlphaScreen signal interference by compounds, dose response, artefact control for ARNT/TACC3 disruptor project, biochemical, dual-tagged ARNT, dry powder; shares compounds with ARNT TACC3 PPI; Dual-tagged His-ARNT PASB-GST AlphaScreen artifact counter-screen; AC50, µM; actives 70% (n = 45); AID 720564, 2013;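 active = luminescence drop, with half-maximal potency fitted within twice the sample's top valid dose, cut at about 70 µM in these data; inactive = the rest, including signal moving the wrong way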
Hits are given with their value; n = inactive; x = not tested or not shown; + = active, no number. Hits are enriched below; roughly 1.8% of the tested compounds scored in any of these assays.

SMILES	GSIS activator	CendR NRP1 mod	iPSC survival up	ARNT TACC3 PPI	ABCB6 inh MLPCN	ARNT Alpha ctr-1	others
Cc1ccc(C(=O)OCC(=O)NCCNC(=O)COC(=O)c2ccc(C)s2)s1	n	n	n	n	n	x
COCCCNC(=S)NNC(=O)c1ccc(C(C)(C)C)cc1	n	n	n	n	n	x
COc1ccccc1C#Cc1ccc([C@@H]2[C@H]3CN(C(=O)C4CCCC4)CCCCN3[C@H]2CO)cc1	x	x	x	n	x	x
CN(C)CCNC(=O)c1cc(-c2ccccc2)on1	x	x	x	x	x	n
Cc1cc(F)ccc1NS(=O)(=O)c1cccc2nsnc12	n	n	n	+	n	n
CO[C@@H]1CN(C)C(=O)c2ccc(NC(=O)c3ccc(-c4ccccc4)cc3)cc2OC[C@@H](C)NC[C@H]1C	n	x	x	x	x	x
Cc1csc(NC(=O)CSc2ccc(-c3ccccn3)nn2)n1	x	n	n	60.7	n	16.1µM
CCCNC(=O)N1[C@@H]2c3ccc(-c4ccccc4OC)c(=O)n3C[C@H]1[C@H](CO)[C@H]2C(=O)NCC	n	x	x	n	x	x
CNC[C@@H]1Oc2ccc(NC(=O)CCCN(C)C)cc2CC(=O)N([C@H](C)CO)C[C@H]1C	n	x	x	x	x	x
CC(C)Cc1nnc(NC(=O)c2cccc(S(=O)(=O)N3CCOCC3)c2)s1	n	n	n	x	n	x	ARNT Alpha ctr-2=n
NC(=O)C(=O)NN=C1CCC(c2ccccc2)CC1 (stereo not given)	n	n	n	n	n	x
O=C(c1cnccn1)N1CC(=O)N2[C@H](C1)[C@H](c1ccc(C#CCc3ccccc3)cc1)[C@@H]2CO	n	x	x	x	x	x
COc1ccc(CCNC(=O)c2ccccc2C(=O)NCCc2ccc(OC)c(OC)c2)cc1OC	n	n	n	x	n	x
CNC[C@@H]1Oc2ncc(-c3ccc(OC)cc3)cc2C(=O)N([C@@H](C)CO)C[C@H]1C	n	x	x	n	x	x
C[C@@H]1CCCCO[C@H](CN(C)CC2CC2)[C@H](C)CN([C@H](C)CO)C(=O)c2cc(NS(=O)(=O)c3ccccc3)ccc2O1	n	x	x	x	x	x
C[C@H](CO)N1C[C@H](C)[C@H](CN(C)C(=O)Nc2cccc3ccccc23)OCCCC[C@H](C)Oc2ccc(NC(=O)CCCN(C)C)cc2C1=O	n	x	x	59	x	n
COc1ccc2c3c([nH]c2c1)[C@@H](CO)N(Cc1ccccc1F)CC31CCN(C(=O)C2CCCC2)CC1	n	x	x	x	x	x
CSc1ccc(-c2nnc(NC(=O)c3ccc(S(=O)(=O)N4CCC(C)CC4)cc3)o2)cc1	x	x	x	x	x	x	ARNT Alpha ctr-2=59.1
Cn1nnnc1Sc1ncnc2scc(-c3ccc(Br)cc3)c12	n	n	n	n	n	x
CO[C@@H]1CN(C)C(=O)c2cc(NC(=O)CC(F)(F)F)ccc2OC[C@H](C)N(C(=O)C2CC2)C[C@@H]1C	n	x	x	x	x	x
C[C@H](CO)N1C[C@H](C)[C@H](CN(C)C(=O)CCCN(C)C)OCCCC[C@H](C)Oc2ccc(NC(=O)Nc3ccc(C(F)(F)F)cc3)cc2C1=O	n	x	x	n	x	x
c1ccc(-c2nnc(-c3ccccn3)nc2NCc2ccccn2)cc1	x	x	x	x	x	0.7µM
O=S(=O)(c1cccc(F)c1)N1CC[C@@H]2[C@H](CO)Nc3ccc(-c4cccc(F)c4)cc3[C@@H]21	n	x	x	n	x	x
O=C(NN=Cc1c(O)ccc2ccccc12)c1ccncc1	x	n	n	56	n	49µM
COCc1ccc(O)c2ncccc12	x	n	n	75	n	16µM
SMILES	GSIS activator	CendR NRP1 mod	iPSC survival up	ARNT TACC3 PPI	ABCB6 inh MLPCN	ARNT Alpha ctr-1	others
O=C(CSc1ccc(-c2ccccn2)nn1)Nc1cccc(F)c1	n	n	n	74.0	n	12.2µM
O=C(N/N=C/c1cc(Br)ccc1OC(=O)c1ccc(Br)cc1)c1ccncc1	n	n	n	61	n	56µM
O=C(CSc1nnc(-c2ccccn2)o1)Nc1ccccc1Cl	n	n	n	75.3	n	n
Oc1c(CN2CCCCC2)cc(Br)c2cccnc12	x	n	n	64	n	5.6µM
CC(=O)Cc1nsc(NC(=O)c2ccc(Br)o2)n1	n	n	n	n	n	x
O=C(Nc1ccccc1F)N[C@@H]1CC[C@H](CC(=O)N2CCCCC2)O[C@@H]1CO	n	x	x	n	x	x
COC(=O)CSc1nc2c(c(=O)[nH]c(=O)n2C)n1CCC(C)C	x	n	n	n	n	x
C[C@H](CO)N1C[C@H](C)[C@H](CN(C)S(=O)(=O)c2ccc(F)cc2)Oc2ccc(NC(=O)CCC(F)(F)F)cc2C1=O	n	x	x	n	x	x
Cc1ccc(S(=O)(=O)N[C@H]2CC[C@@H](CCNC(=O)CN3CCOCC3)O[C@H]2CO)cc1	n	x	x	n	x	x
COC(=O)c1ccc(NC(=O)CSc2ccc(-c3ccccn3)nn2)cc1	n	n	n	59.7	n	n
C[C@@H]1CN([C@H](C)CO)C(=O)c2cc(NS(C)(=O)=O)ccc2O[C@@H]1CN(C)S(=O)(=O)c1ccc(F)cc1	n	x	x	+	x	n
COCC(=O)Nc1ccc2c(c1)C(=O)N(C)[C@H]1CC[C@@H](CC(=O)OC)O[C@H]1CO2	n	x	x	n	x	x
CC(C)NC(=O)Nc1cccc2c1O[C@H](CN(C)C(=O)Nc1ccc(C(F)(F)F)cc1)[C@@H](C)CN([C@@H](C)CO)C2=O	n	x	x	+	x	n
O=C(CSc1ccc(-c2ccccn2)nn1)Nc1nccs1	n	n	n	60.7	n	60.3µM	ARNT Alpha ctr-2=4.66
C[C@H](CO)N1C[C@H](C)[C@H](CN(C)S(=O)(=O)c2ccc(F)cc2)Oc2ccc(NS(=O)(=O)c3ccc(Cl)cc3)cc2C1=O	n	x	x	x	x	x
CN(C)C(=O)c1cccc(-c2ccc3c(c2)[C@@H]2[C@@H](CCN2C(=O)c2cccnc2)[C@@H](CO)N3)c1	n	x	x	65	x	n
O=C(c1ccccn1)N1CC[C@H]2[C@H](CO)Nc3ccc(Br)cc3[C@H]21	n	x	x	n	x	x
CN1CCN(S(=O)(=O)c2cccc(C(=O)Nc3sccc3C(N)=O)c2)CC1	n	n	n	46	n	44µM
CN(C)c1ccc(-c2cc(O)c3ncccc3c2)cc1	n	n	n	n	n	x
CO[C@@H]1CN(C)C(=O)c2cc(NC(=O)Nc3ccccc3)ccc2OC[C@@H](C)N(C(=O)CC2CC2)C[C@H]1C	n	x	x	x	x	x
Oc1ccc(Cn2ccnc2)c2cccnc12	n	n	n	58	n	6.2µM
COc1ccc(/C=C/C(=O)Nc2ccccc2F)cc1S(=O)(=O)N1CCOCC1	n	n	n	n	n	x
Cc1cccc(/C=C2\Sc3ccc(C(=O)N4CCCCC4)cc3N(C)C2=O)c1	n	n	n	n	n	x
Cc1ccc2nc(-c3ccccn3)c(NC3CCCC3)n2c1	n	n	n	60.8	n	32.2µM
